Bioassay records from PubChem.
TRb SRC2 PPI – disrupts binding of human TR beta to SRC2 | AID 1469 | hit rate 0.065% among 280,000 | Potency, µM (series often up to 106 µM), inactives show top-dose activity change, negative = inhibition, usual class: inhibitors | TRbeta-SRC2 peptide binding, fluorescence polarization; receptor liganded with 1 µM T3;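 note: plate controls were bound peptide for no effect and peptide without receptor for full effect; nearly all actives have a fitted effect of over 50% in size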
Target sequence (P10828 whole entry, looked up): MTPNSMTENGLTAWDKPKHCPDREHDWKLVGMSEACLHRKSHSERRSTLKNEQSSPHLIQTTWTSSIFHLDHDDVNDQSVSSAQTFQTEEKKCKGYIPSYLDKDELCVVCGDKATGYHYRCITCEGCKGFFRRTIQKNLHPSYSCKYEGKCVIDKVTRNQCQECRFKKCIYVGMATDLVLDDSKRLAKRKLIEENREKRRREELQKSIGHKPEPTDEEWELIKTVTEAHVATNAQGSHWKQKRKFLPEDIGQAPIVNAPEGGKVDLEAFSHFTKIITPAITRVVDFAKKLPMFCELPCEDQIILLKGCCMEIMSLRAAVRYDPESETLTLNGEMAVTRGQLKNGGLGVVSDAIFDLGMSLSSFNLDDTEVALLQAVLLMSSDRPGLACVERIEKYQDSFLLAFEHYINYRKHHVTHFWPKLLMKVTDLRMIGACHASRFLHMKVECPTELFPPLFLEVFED
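Quantitative HTS by FP: 0.6 uM TRb LBD, 20 nM labeled SRC2 20-mer, 1 uM T3, 5% DMSO; 5 hr ambient incubation; % activity per concentration and potencies from concentration series.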
Tau fluor counter – counter-screen for tau fibril formation inhibitors. tau K18 P301L Alexa594 fluorescence, heparin fibrillization. Potency, µM (highest dose often 57.7 µM), inactives show top-dose activity change, negative = decrease. hit rate 0.93% among 280,000; note: nearly all actives have a fitted effect of over 55% in size
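Human K18 P301L tau (15 uM unlabeled plus 0.24 uM Alexa 594-labeled, final) in 100 mM sodium acetate pH 7 was mixed with compound and 20 uM heparin and incubated 6 hr at 37 C.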
Tau FP inhib – tau fibrillization inhibition (FP); K18 P301L tau heparin fibrillization, Alexa594 FP, 6 h; Potency, µM (doses to about 57.7 µM), without a hit: top-dose activity, negative = inhibition, actives largely listed as inhibitors; hit rate 0.39% among 280,000; AID 1468; P10636; note: nearly all actives have a fitted effect of over 55% in size
Target sequence (P10636 561-689 P618L limits assumed): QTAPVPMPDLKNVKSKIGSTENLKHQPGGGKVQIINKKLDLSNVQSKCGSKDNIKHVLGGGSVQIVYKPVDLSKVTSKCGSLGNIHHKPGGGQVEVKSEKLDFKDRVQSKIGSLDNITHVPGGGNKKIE
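FP of Alexa 594-tau after heparin (20 uM) induction. Substrate: human K18 P301L, 15 uM unlabeled, 0.24 uM labeled. Buffer 100 mM sodium acetate pH 7. 6 hr, 37 C.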
Tau fibril ThT – tau fibrillization inhibition (ThT binding); P10636; recombinant tau K18 P301L (four-repeat tau fragment), heparin-induced fibrillization, ThT fluorescence; Potency, µM (highest dose often 57.4 µM), for the others: top-dose activity, negative = inhibition, hits mostly inhibitors; hit rate 2.1% among 270,000; note: nearly all actives have a fitted effect of over 55% in size
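Recombinant human tau K18 fragment […] carrying P301L, 15 uM unlabeled plus 0.24 uM Alexa 594-labeled, was fibrillized with 20 uM heparin in 100 mM sodium acetate pH 7 for 6 hr at 37 C; 30 uM ThT fluorescence read after 1 hr.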
TR SRC2 fluor cs – Texas Red fluorescence interference in TRb-SRC2 counter-screen; TRb/SRC2 Texas Red total fluorescence interference; Potency, µM (top dose mostly 106 µM), for the others: top-dose fluorescence change, negative = quenching; hit rate 0.29% among 280,000; AID 1479; active = well fitted curve in either direction with a large enough effect; inconclusive = small, poorly fitted or top-dose-only effect
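Human TRb ligand-binding domain at 0.6 uM with 20 nM Texas Red SRC2 peptide in Tris buffer containing 1 uM T3 and 5% DMSO, incubated with compound 5 h at ambient temperature. Total fluorescence (555/632 nm) calculated as parallel + 2 × perpendicular.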
An asterisk follows results filed as active; [ ] = another dose, or the depositor's remark. This is a sample that favours compounds with a hit; in the whole collection about 3% have one here. Unless noted, calls come from the whole dose curve; as a rule, active = well fitted curve in the direction sought with a large enough effect; inconclusive = small, poorly fitted or top-dose-only effect, or another doubt; inactive = no such curve, though single readings can be large; an effect the other way counts as inactive or inconclusive. Unless noted, % is set by controls: 0 for no effect and ±100 for the full control effect; potency is the fitted concentration of half-maximal effect.

Results for COc1cccc(NC(=O)Nc2nnc(N3C(C)CCCC3C)s2)c1 (stereo unspecified) ?
TRb SRC2 PPI: 2.1%; Tau fluor counter: 10µM*[quencher]; Tau FP inhib: inconclusive; Tau fibril ThT: inconclusive; TR SRC2 fluor cs: -1.9%

What do the screens show for `C=CCOc1ccc2c(c1)C(=NO)c1cc(OCC=C)ccc1-2`?
TRb SRC2 PPI: 3.4%; Tau fluor counter: inconclusive; Tau FP inhib: inconclusive; Tau fibril ThT: 7.94µM*; TR SRC2 fluor cs: 2.1%

What do the screens show for `Cc1cccc(C)c1OCCn1c(C2CC(=O)N(Cc3ccc(F)cc3)C2)nc2ccccc21` (stereo unspecified)?
TRb SRC2 PPI: 1.9%; Tau fluor counter: -20.4%; Tau FP inhib: 3.5%; Tau fibril ThT: inconclusive; TR SRC2 fluor cs: -2.7%

What do the screens show for `Nc1nc(Nc2ccc(Cl)cc2)nc(NCc2ccco2)c1[N+](=O)[O-]`?
TRb SRC2 PPI: -1.3%; Tau fluor counter: inconclusive; Tau FP inhib: 15.8µM*; Tau fibril ThT: inconclusive; TR SRC2 fluor cs: -5.1%

Results for COCCCNC(=O)c1c[nH]c2ccc(S(=O)(=O)N3CCc4ccccc43)cc2c1=O ?
TRb SRC2 PPI: 3.3%; Tau fluor counter: inconclusive; Tau FP inhib: 28.2µM*; Tau fibril ThT: 9.8%; TR SRC2 fluor cs: -1.3%

What do the screens show for `CCN(CC)c1ccc(/C=N/Nc2nc3ccccc3[nH]2)c(O)c1`?
TRb SRC2 PPI: 1.8%; Tau fluor counter: 17.8µM*[quencher]; Tau FP inhib: 2.0%; Tau fibril ThT: 14.1µM*; TR SRC2 fluor cs: -10.7%

What do the screens show for `O=C(NCCCN1CCN(c2ccccc2)CC1)c1ccc2nc(CCc3ccccc3)oc2c1`?
TRb SRC2 PPI: 0.1%; Tau fluor counter: -20.6%; Tau FP inhib: 3.3%; Tau fibril ThT: inconclusive; TR SRC2 fluor cs: 1.4%

How did CCCC/C=C/C(NC(=O)OCc1ccccc1Cl)c1ccccc1 (stereo unspecified) do in these assays?
TRb SRC2 PPI: 4.4%; Tau fluor counter: -6.2%; Tau FP inhib: 4.1%; Tau fibril ThT: 1.2%; TR SRC2 fluor cs: 1.9%

What do the screens show for `COc1ccc(C(=O)N/N=C(\C)c2ccc3c(c2)C2C=CCC2C(c2ccccc2)N3)cc1` (stereo unspecified)?
TRb SRC2 PPI: 4.8%; Tau fluor counter: inconclusive; Tau FP inhib: -4.1%; Tau fibril ThT: 12.6µM*; TR SRC2 fluor cs: 3.5%

Results for CCc1ccc(S(=O)(=O)c2nnn3c2nc(N(CC)Cc2ccccc2)c2cc(Cl)ccc23)cc1 ?
TRb SRC2 PPI: 2.0%; Tau fluor counter: -7.3%; Tau FP inhib: -15.5%; Tau fibril ThT: 0.1%; TR SRC2 fluor cs: inconclusive

How did COc1cccc(NC(=O)Cn2c(=O)n(Cc3ccc4c(c3)OCO4)c(=O)c3oc4ccccc4c32)c1 do in these assays?
TRb SRC2 PPI: 11.2%; Tau fluor counter: inconclusive; Tau FP inhib: 28.2µM*; Tau fibril ThT: inconclusive; TR SRC2 fluor cs: -1.9%

How did CCCCCCc1cc2cc(-c3nnc(-c4ccc(C)cc4)o3)c(=O)oc2cc1O do in these assays?
TRb SRC2 PPI: -18.2%[53 µM]; Tau fluor counter: -5.2%; Tau FP inhib: -0.5%; Tau fibril ThT: inconclusive; TR SRC2 fluor cs: 2512µM*[quencher]

What do the screens show for `CC(C)c1ccc(OCC(=O)N(c2ccccn2)C2CCCCC2)cc1`?
TRb SRC2 PPI: -26.3%[53 µM]; Tau fluor counter: -9.2%; Tau FP inhib: 4.8%; Tau fibril ThT: -6.0%; TR SRC2 fluor cs: 5.62µM*[quencher]

What do the screens show for `C=CCOc1ccc(/C=C/C(C)=N\O)cc1`?
TRb SRC2 PPI: 4.8%; Tau fluor counter: -14.2%; Tau FP inhib: -5.9%; Tau fibril ThT: -14.8%; TR SRC2 fluor cs: 0.5%

How did COc1ccc2c(=O)c(OC)c(-c3ccccc3)oc2c1 do in these assays?
TRb SRC2 PPI: -12.0%; Tau fluor counter: inconclusive; Tau FP inhib: -4.2%; Tau fibril ThT: inconclusive; TR SRC2 fluor cs: inconclusive

What do the screens show for `CC1COCc2cc3c(cc21)C(C)(C)C(C)C3(C)C` (stereo unspecified)?
TRb SRC2 PPI: 4.7%[201 µM]; TR SRC2 fluor cs: -2.1%[201 µM]

How did Cc1[nH][nH]c(=O)c1C(c1ccc(-c2ccc(Cl)cc2Cl)o1)c1c(C)[nH][nH]c1=O do in these assays?
TRb SRC2 PPI: inconclusive; Tau fluor counter: -28.1%; Tau FP inhib: inconclusive; Tau fibril ThT: 11.2µM*; TR SRC2 fluor cs: -8.4%

Results for O=C(/C=C/c1ccc([N+](=O)[O-])cc1)NCc1ccccn1 ?
TRb SRC2 PPI: 6.7%; Tau fluor counter: 5.6%; Tau FP inhib: 6.8%; Tau fibril ThT: 2.3%; TR SRC2 fluor cs: -1.4%

What do the screens show for `CCc1cccc(C)c1NC(=O)Cn1ccn(-c2ccc(F)cc2)c(=O)c1=O`?
TRb SRC2 PPI: -1.2%; Tau fluor counter: 2.5%; Tau FP inhib: -1.4%; Tau fibril ThT: -5.9%; TR SRC2 fluor cs: 3.8%

What do the screens show for `Cc1ccccc1NC(=O)c1c(NC(=O)C(F)(F)F)sc2c1CCCCC2`?
TRb SRC2 PPI: -11.9%; Tau fluor counter: inconclusive; Tau FP inhib: inconclusive; Tau fibril ThT: inconclusive; TR SRC2 fluor cs: 2.0%

How did Nc1cccc(Nc2ccccc2)c1 do in these assays?
TRb SRC2 PPI: 5.4%; Tau fluor counter: inconclusive; Tau FP inhib: 6.4%; Tau fibril ThT: inconclusive; TR SRC2 fluor cs: 5.9%

Results for CCN(CC)c1ccc(C=C2C(=O)OC(c3ccccc3)OC2=O)cc1 (stereo unspecified) ?
TRb SRC2 PPI: 0.3%; Tau fluor counter: 1.5%; Tau FP inhib: -16.1%; Tau fibril ThT: 6.4%; TR SRC2 fluor cs: -1.4%

What do the screens show for `Oc1ccc(Nc2ccnc3cc(Cl)ccc23)cc1`?
TRb SRC2 PPI: 4.9%; Tau fluor counter: -24.3%; Tau FP inhib: -5.5%; Tau fibril ThT: inconclusive; TR SRC2 fluor cs: -2.1%

Results for Cc1ccc(NC(=O)C2CCCN2S(=O)(=O)c2ccc3nc(-c4ccccc4)[nH]c3c2)cc1C (stereo unspecified) ?
TRb SRC2 PPI: 0.4%; Tau fluor counter: 31.6µM*[quencher]; Tau FP inhib: inconclusive; Tau fibril ThT: -14.6%; TR SRC2 fluor cs: -0.6%

How did COc1cc(C)c2c(c1C=O)Oc1c(c(C)c(O)c3c1C(O)OC3=O)OC2=O (stereo unspecified) do in these assays?
TRb SRC2 PPI: inconclusive; Tau fluor counter: inconclusive; Tau FP inhib: 25.1µM*; Tau fibril ThT: 14.1µM*; TR SRC2 fluor cs: inconclusive

How did Cc1cc(C(c2ccc(C)o2)c2ccc(C)o2)c(O)c([N+](=O)[O-])c1 do in these assays?
TRb SRC2 PPI: -1.1%; Tau fluor counter: -26.5%; Tau FP inhib: -6.0%; Tau fibril ThT: inconclusive; TR SRC2 fluor cs: -4.9%

How did COc1cc(SC#N)ccc1N=Cc1c(C)[nH]n(-c2cccc3ccccc23)c1=O do in these assays?
TRb SRC2 PPI: -13.2%; Tau fluor counter: -17.4%; Tau FP inhib: inconclusive; Tau fibril ThT: 7.94µM*; TR SRC2 fluor cs: -3.7%

Results for Cc1ccc(S(=O)(=O)Nc2ccc(-c3nc4cc(NS(=O)(=O)c5ccc(C)cc5)ccc4o3)cc2)cc1 ?
TRb SRC2 PPI: -0.5%; Tau fluor counter: inconclusive; Tau FP inhib: 15.8µM*; Tau fibril ThT: 7.3%; TR SRC2 fluor cs: -1.5%
